PubChem BioAssay AID1671202 (University of Kansas High Throughput Screening Laboratory, 2021)
“And” between values parts separate entries of the source, which are not always exact repeats. Identical values can stand only once. Hit rate of the full screen: of about 190,000 compounds, about 6,900 (3.6%) were called active. Cut-off read from the data, not from the text of the source: active = inhibition above about 50%; inactive = the rest. The list comes from a sample in which actives are over-represented; it also holds similar structures and randomly drawn compounds.

target: Huntingtin (Homo sapiens) (UniProt P42858); test: mutant huntingtin-calmodulin interaction inhibitors – biochemical, AlphaScreen, primary screen (AID 1671202); conditions: AlphaScreen His-mHTT/GST-CaM binding, luminescence; at 15 µM, active compounds read high;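 note: 0% = both proteins with DMSO and 100% = one protein alone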
Sequence (P42858 whole entry, looked up, stated change not applied): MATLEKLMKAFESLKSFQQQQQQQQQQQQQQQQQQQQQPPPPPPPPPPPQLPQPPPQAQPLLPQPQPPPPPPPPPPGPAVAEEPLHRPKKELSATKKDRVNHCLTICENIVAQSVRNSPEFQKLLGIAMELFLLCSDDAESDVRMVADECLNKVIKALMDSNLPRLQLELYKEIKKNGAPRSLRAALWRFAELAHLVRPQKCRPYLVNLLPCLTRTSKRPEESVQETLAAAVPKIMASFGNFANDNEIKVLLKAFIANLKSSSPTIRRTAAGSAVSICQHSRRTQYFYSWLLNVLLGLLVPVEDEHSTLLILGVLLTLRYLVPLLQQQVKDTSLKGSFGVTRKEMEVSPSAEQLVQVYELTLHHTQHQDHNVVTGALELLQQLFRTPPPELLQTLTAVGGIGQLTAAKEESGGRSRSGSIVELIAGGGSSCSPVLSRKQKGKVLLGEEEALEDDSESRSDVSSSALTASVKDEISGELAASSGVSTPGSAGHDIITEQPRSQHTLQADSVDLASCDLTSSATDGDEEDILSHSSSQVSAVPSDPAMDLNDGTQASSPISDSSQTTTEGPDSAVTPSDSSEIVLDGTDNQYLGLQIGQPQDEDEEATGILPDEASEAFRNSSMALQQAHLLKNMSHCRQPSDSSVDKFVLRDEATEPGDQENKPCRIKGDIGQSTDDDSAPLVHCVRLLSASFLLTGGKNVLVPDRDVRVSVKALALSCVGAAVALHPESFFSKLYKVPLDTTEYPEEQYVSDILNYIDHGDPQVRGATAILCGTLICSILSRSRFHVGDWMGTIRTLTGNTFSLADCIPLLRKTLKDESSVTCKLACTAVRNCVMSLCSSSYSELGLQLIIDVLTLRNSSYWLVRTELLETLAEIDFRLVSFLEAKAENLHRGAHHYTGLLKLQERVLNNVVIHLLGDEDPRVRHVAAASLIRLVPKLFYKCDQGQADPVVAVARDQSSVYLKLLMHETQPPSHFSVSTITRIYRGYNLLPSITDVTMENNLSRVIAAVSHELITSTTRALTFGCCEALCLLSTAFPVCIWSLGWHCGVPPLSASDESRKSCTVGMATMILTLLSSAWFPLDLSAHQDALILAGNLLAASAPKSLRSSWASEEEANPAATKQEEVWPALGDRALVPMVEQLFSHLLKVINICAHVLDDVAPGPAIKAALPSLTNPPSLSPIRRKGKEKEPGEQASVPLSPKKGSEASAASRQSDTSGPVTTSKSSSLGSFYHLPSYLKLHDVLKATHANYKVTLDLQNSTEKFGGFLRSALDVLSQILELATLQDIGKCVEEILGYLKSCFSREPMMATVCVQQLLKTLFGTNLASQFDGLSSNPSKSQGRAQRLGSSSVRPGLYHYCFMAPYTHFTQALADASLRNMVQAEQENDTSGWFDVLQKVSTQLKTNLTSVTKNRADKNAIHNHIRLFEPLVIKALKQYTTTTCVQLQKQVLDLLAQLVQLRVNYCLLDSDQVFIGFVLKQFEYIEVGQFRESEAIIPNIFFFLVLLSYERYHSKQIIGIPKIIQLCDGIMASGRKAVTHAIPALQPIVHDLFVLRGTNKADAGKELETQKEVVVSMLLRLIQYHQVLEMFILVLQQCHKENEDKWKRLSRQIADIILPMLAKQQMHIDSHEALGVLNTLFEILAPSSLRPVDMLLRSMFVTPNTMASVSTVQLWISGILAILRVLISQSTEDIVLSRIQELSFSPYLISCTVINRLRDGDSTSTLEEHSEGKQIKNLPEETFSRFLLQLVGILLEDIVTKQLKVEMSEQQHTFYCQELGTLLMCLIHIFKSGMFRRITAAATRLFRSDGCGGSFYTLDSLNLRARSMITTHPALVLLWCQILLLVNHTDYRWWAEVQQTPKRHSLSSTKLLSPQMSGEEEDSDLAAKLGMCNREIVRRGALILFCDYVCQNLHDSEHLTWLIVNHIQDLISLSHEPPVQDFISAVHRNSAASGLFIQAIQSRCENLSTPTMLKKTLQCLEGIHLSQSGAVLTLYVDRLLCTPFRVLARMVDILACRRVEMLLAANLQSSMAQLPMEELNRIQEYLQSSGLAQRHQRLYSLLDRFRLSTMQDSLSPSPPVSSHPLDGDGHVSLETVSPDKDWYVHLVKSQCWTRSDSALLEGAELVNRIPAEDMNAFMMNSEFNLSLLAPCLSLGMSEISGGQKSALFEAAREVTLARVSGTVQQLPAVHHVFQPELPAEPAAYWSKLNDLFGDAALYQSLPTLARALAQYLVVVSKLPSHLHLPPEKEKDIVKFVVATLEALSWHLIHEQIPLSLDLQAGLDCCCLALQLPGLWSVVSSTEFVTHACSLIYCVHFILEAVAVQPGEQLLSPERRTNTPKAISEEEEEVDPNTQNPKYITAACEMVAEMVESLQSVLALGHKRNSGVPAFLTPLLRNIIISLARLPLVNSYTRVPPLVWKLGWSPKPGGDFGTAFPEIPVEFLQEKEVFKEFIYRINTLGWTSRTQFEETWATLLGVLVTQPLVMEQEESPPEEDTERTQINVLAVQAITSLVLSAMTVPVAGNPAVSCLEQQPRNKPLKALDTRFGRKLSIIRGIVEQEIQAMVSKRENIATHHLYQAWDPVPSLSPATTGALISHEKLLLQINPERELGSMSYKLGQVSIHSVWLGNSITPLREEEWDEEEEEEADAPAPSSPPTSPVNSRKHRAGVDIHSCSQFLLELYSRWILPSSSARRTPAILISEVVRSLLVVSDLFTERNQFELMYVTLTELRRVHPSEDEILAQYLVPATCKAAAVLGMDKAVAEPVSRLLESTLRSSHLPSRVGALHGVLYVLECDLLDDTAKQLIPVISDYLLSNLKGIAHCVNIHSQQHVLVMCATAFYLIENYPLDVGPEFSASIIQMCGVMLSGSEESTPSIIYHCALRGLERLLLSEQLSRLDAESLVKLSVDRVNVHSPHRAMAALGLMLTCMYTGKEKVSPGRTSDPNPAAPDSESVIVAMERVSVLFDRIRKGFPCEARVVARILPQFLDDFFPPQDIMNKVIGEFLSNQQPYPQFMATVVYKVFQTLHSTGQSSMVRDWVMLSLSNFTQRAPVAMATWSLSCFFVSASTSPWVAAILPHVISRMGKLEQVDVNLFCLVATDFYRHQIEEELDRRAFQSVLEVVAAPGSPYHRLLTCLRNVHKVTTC

Row | Structure (SMILES) | inhibition
1 | Cc1cc(OCC(=O)Nc2c(C)cccc2C)ccc1Cl | -6.2% (inactive)
2 | CCC(Sc1nnnn1-c1ccccc1)C(=O)Nc1nnc(C(C)C)s1 (configuration not stated) | 6.4% (inactive)
3 | CN(C)CCn1c2c(c(SCC(=O)Nc3ccccc3C(F)(F)F)nc1=O)CCC2 | 0% (inactive)
4 | CC(=O)Nc1ccc(S(=O)(=O)N2CCN(c3ccc(-c4ccccn4)nn3)CC2)cc1 | 74.1% (active)
5 | Cc1cccc(NC(=O)c2nc(-c3cccc(F)c3)n3c2CCCCC3)n1 | 43.6% (inactive)
6 | CCOc1ccc(C(=O)Nc2cc([N+](=O)[O-])ccc2C)cc1 | -0.3% (inactive)
7 | O=C(CSc1nnc(NC(=O)c2ccccc2F)s1)Nc1ccc(Br)cc1 | 1.2% (inactive)
8 | COCc1cc(C)nc2sc(C(N)=O)c(N)c12 | -5% (inactive)
9 | O=S1(=O)CC(N2CCC(Cc3ccccc3)CC2)CN1Cc1ccccc1 (configuration not stated) | 19.9% (inactive)
10 | COc1ccc(Br)cc1C=C(NC(=O)c1cc(OC)c(OC)c(OC)c1)C(=O)N1CC2CC(C1)c1cccc(=O)n1C2 (configuration not stated) | 73.4% (active)
11 | Cc1cccc(-c2cc(C3CCN(C(=O)Cc4ccsc4)CC3)[nH]n2)c1 | 59.9% (active)
12 | O=C(CCc1ccccc1)NCc1cccnc1-c1ccccc1 | -6.5% (inactive)
13 | O=C(Cc1nnc(-c2cccc(F)c2)o1)N1CCOCC1 | -5.8% (inactive)
14 | CCc1ccc(/C=C2\C(=O)Nc3ccc(F)cc32)cc1 | 66% (active)
15 | COc1ccc(NC(=O)C2CC(=O)N(C)C(=Nc3ccc(C)c(C)c3)S2)cc1 (configuration not stated) | 22% (inactive)
16 | N#CSc1ccc(NC(=O)c2ccc(-n3cnnn3)cc2)cc1 | 8.8% (inactive)
17 | Cc1cccc(-c2nc(CN3CCN(C(=O)C4CC4)CC3)no2)c1 | 4.1% (inactive)
18 | O=C(Nc1ccc2c(c1)OCO2)N1CCOc2ccccc21 | 7.08% (inactive)
19 | Cn1cc(CCN2CCN(C(=O)c3ccc(C(F)(F)F)cc3)CC2)c2cccnc21 | 54.6% (active)
20 | O=C(c1ncn[nH]1)N1CCN(Cc2ccccc2)CC1 | 90.3% (active)
21 | c1ccc2[nH]c(-c3nc4ccccc4[nH]3)nc2c1 | 7.27% (inactive)
22 | Cc1[nH]c(=O)[nH]c(=O)c1S(=O)(=O)Nc1ccccn1 | -4% (inactive)
23 | COc1ccc(C(=O)Nc2nc3ccccc3s2)cc1Br | -8% (inactive)

Row | Structure (SMILES) | inhibition
24 | CC(C)Nc1nc(-c2ccccc2O)nc2ccccc12 | -13.2% (inactive)
25 | CSCCC(NS(=O)(=O)c1cccs1)C(=O)O (configuration not stated) | -3.2% (inactive)
26 | CCCN1CCn2cc(C(=O)NCc3cccc(OC)c3)nc2C1 | 4.35% (inactive)
27 | NS(=O)(=O)c1ccc(NC(=O)Cc2csc(Nc3ccccn3)n2)cc1 | 33.1% (inactive)
28 | Cc1ccn2c(-c3csc(Nc4ccc(N)cc4)n3)c(C)nc2c1 | 64.7% (active)
29 | O=C(NCCC1CCN(C(=O)c2ccc(F)cc2)CC1)c1ccc(F)cc1 | -1.87% (inactive)
30 | Cc1cc(C(=O)NCC(c2cn(C)c3ccccc23)N(C)C)no1 (configuration not stated) | 0.7% (inactive)
31 | Clc1ccccc1CN1CCc2nc(Nc3ccc4c(c3)OCO4)ncc2C1 | 87.4% (active)
32 | CC(=O)NCc1cnn(-c2ccc(C(=O)Nc3ccccc3)cc2)c1 | -1.5% (inactive)
33 | Oc1ccc2c(c1)OCC1c3cc4c(cc3OC21)OCO4 (configuration not stated) | 65.8% (active)
34 | O=C(CC1COc2ccccc2NC1=O)Nc1ccc(C(F)(F)F)cc1 (configuration not stated) | -6.9% (inactive)
35 | Cc1ccc2[nH]cc(CCN3CC(C(=O)Nc4cccc(Br)c4)CC3=O)c2c1 (configuration not stated) | 39.7% (inactive)
36 | CCCNc1cc(N2CCC(CCC(=O)NCc3ccccn3)CC2)ncn1 | 1.6% (inactive)
37 | O=C(O)C1C2CCC3C(CCC21)C3C(=O)O (configuration not stated) | -1.3% (inactive)
38 | COc1ccc2c(c1)C(=O)C(C1(O)C(=O)Nc3ccccc31)CC2 (configuration not stated) | 2.6% (inactive)
39 | COc1ccc(N2C(=O)C3N=NN(Cc4c(F)cccc4Cl)C3C2=O)cc1 (configuration not stated) | -2.2% (inactive)
40 | COc1cc(C(=O)N2CCC(CC(=O)NCc3ccccn3)CC2)cc(OC)c1OC | 19.9% (inactive)
41 | Cc1csc(-c2ccc(CNC(=O)c3ccnn3C)cc2)n1 | -3.6% (inactive)
42 | CC(C)Cn1c(C2CCN(C(=O)c3n[nH]c4c3CCCC4)C2)nc2ccncc21 (configuration not stated) | 5.16% (inactive)
43 | CCOc1ccc(-n2c(C)nc3cc(C(=O)NCC(OCC)OCC)ccc32)cc1 | 23% (inactive)
44 | Cc1ccc2c(c1)C(=O)NC1(CCN(C(=O)C3CCC3)CC1)N2 | 3.5% (inactive)
45 | CC(=O)Nc1cccnc1-c1ccc(C(=O)NCc2ccccc2)cc1 | -2.7% (inactive)
46 | COCOCCn1cc(CN2CCS(=O)(=O)N(Cc3ccc(-c4cccc(N(C)C)c4)cc3)C(CC(C)C)C2=O)nn1 (configuration not stated) | 65.8% (active)

Row | Structure (SMILES) | inhibition
47 | O=C(CCC(=O)N1CC2CCCN2c2ccccc21)NCc1cccc(Br)c1 (configuration not stated) | 36.6% (inactive)
48 | C=CCN(C(C)=O)c1nc(C)c(Cl)c(OC)n1 | -2% (inactive)
49 | O=C(NCc1ccccc1F)c1cc2n(n1)CCCC2 | -5.1% (inactive)
50 | O=c1cc(-c2ccccc2)sc2ccc(Cl)cc12 | 7% (inactive)
51 | COc1ccc(C(=O)NCCc2ccc(S(N)(=O)=O)cc2)cc1OC | 9.3% (inactive)
52 | CNC(=O)N1CCc2nc3cc(-c4ccc(OC)cc4)[nH]n3c(=O)c2C1 | 9.34% (inactive)
53 | N#Cc1ccc(C(=O)N2CCCC2c2nc(-c3cccc(C(F)(F)F)c3)no2)cc1 (configuration not stated) | 2.8% (inactive)
54 | COc1ccc(CNc2ccc3c(c2)CCC3)cc1OC | 62.8% (active)
55 | COC(C(=O)Nc1ccc(C(C)=O)cc1)c1ccccc1 (configuration not stated) | -1.7% (inactive)
56 | COCCNC(=O)Nc1nc(-c2ccccn2)cs1 | 95.6% (active)
57 | Clc1ccc2[nH]c3c(c2c1)CCCC3NCCOc1ccccc1 (configuration not stated) | 100% (active)
58 | O=C1C[C@@H]2c3c(cccc3CN1Cc1ccccc1)C[C@@H](O)[C@H]2O | 1.6% (inactive)
59 | Cc1cc(C)cc(N2C(=O)C(N3C(=O)c4ccccc4C3=O)C2c2ccc(F)cc2)c1 (configuration not stated) | 3% (inactive)
60 | CCCCCCN1C[C@@H](O)[C@H](n2cc(COC(=O)c3ccccc3)nn2)C[C@@H]1c1ccc(Cl)cc1 | -4.7% (inactive)
61 | CC(C)(C)[C@H]1CCSC2=NCCC[C@]2(c2ccccc2)C1 | 7% (inactive)
62 | Cc1ccnc(N2CCCC(C(=O)NCCc3ccc(Cl)cc3)C2)n1 (configuration not stated) | 7.6% (inactive)
63 | CCCc1cc(C2CCCN2Cc2cc(OC)c(OC)cc2OC)no1 (configuration not stated) | 37.6% (inactive)
64 | C=CCc1ccc(OCC(=O)NCCC2=CCCCC2)c(OC)c1 | -16% (inactive)
65 | Cc1ccnc(NC(=O)c2c(O)c3cccc4c3n(c2=O)CCC4)c1 | 4% (inactive)
66 | CC1=C(C(=O)Nc2ccc(Cl)cc2)C(c2ccc(Cl)cc2Cl)n2ncnc2N1 (configuration not stated) | 59% (active)
67 | O=C(Nc1ccc(Cl)cc1)c1cc(S(=O)(=O)NCc2ccccc2)ccc1Cl | 13% (inactive)
68 | O=S1(=O)c2ccccc2S(=O)(=O)N1c1cc(F)ccc1F | 6% (inactive)
69 | COc1ccc(Cl)cc1C(=O)N1CCc2c(nc3cc[nH]n3c2=O)C1 | 9.45% (inactive)

Row | Structure (SMILES) | inhibition
70 | O=C(c1ccc(F)cc1)N1CCC(N2CCC(C(=O)N3CCCCC3)CC2)CC1 | -3.3% (inactive)
71 | CC(=O)Nc1cc2nn(-c3ccc(Cl)cc3)nc2cc1C | 0.6% (inactive) and -5% (inactive)
72 | CC(C)(CCl)C(=O)N1CCN(c2cc(Oc3ccc(F)c(F)c3)ncn2)CC1 | 6.2% (inactive)
73 | CN(C)CCNC(=O)c1cc2n(n1)CCCN(Cc1cccc(F)c1)C2=O | -3.78% (inactive)
74 | O=C(Nc1ccc(N2CCN(Cc3ccc(F)cc3)CC2)nc1)C1CC1 | 5% (inactive)
75 | O=C(O)/C(=C\c1cccc([N+](=O)[O-])c1)NC(=O)c1ccco1 | -2.8% (inactive)
76 | COc1cc(C=C2C(=O)c3ccccc3C2=O)ccc1OCc1ccccc1 | 4% (inactive)
77 | CC(C)N1C(=O)C(C)N(C(=O)NCc2ccc(F)cc2)c2cccnc21 (configuration not stated) | 10.9% (inactive)
78 | Cc1cccc(CN2Cc3cccc4c3[C@H](C=CC4)CC2=S)c1 | 3.5% (inactive)
79 | c1ccc(CSc2nnc(-c3ccco3)c(-c3ccco3)n2)cc1 | 85% (active)
80 | O=C(Nc1ccccc1)Oc1cccc2cccnc12 | 93.6% (active)
81 | Cc1ccccc1Cc1c(C)nc2c(C(=O)NC3CCCCC3)cnn2c1C | 3% (inactive)
82 | O=[N+]([O-])c1ccc(N2CCN(CC3CC4C=CC3C4)CC2)cc1 (configuration not stated) | 19.4% (inactive)
83 | CC1(C(=O)NCC2CCCO2)CCC(=O)N1Cc1cccs1 (configuration not stated) | 3% (inactive)
84 | CC1(C)c2ccccc2N2CC(=O)NC21/C=C/c1cccc(Br)c1 (configuration not stated) | 100% (active)
85 | COc1ccc(CNc2nccs2)cc1 | 5.7% (inactive)
86 | CCn1c(N2CCCC(C(=O)NCc3cccc(C)c3)C2)cc(=O)n(C)c1=O (configuration not stated) | 7.32% (inactive)
87 | O=C1C2CC=CCC2C(=O)N1c1ccc(F)c([N+](=O)[O-])c1 (configuration not stated) | -1% (inactive)
88 | Cc1cccc(C(=O)N2CCc3c(c(-c4nc(Cc5ccccc5)no4)nn3C)C2)c1 | 7.62% (inactive)
89 | COc1ccccc1C(CCNCc1ccccc1)c1ccc2c(c1)OCO2 (configuration not stated) | 47.4% (inactive)
90 | Cc1cccc(-n2nc3c(c2NC(=O)c2cccc(Cl)c2)CS(=O)(=O)C3)c1C | 16% (inactive)
91 | O=C(CSc1nnc(-c2ccco2)n1-c1ccccc1)Nc1ccc(F)cc1 | 11.2% (inactive)
92 | CC(=O)c1cccc(NC(=O)/C(=C\c2ccc3c(c2)OCO3)NC(=O)c2ccccc2Cl)c1 | 7% (inactive)
